Out of some 340,000 compounds screened, about 6,400 (1.9%) were called active. Where a call stands in place of a potency, no number is given. Roughly 4% stayed inconclusive and do not appear here. Calls follow the shape of the dose curve; as a rule, active = well fitted falling curve with a large enough effect; inconclusive = small, poorly fitted or top-dose-only effect; inactive = no such curve, though single readings can be large or run the other way. This excerpt belongs to a sample that is enriched for actives.
Potency is read from the fitted curve at half-maximal effect.

ATP-dependent Clp protease proteolytic subunit (Bacillus subtilis (strain 168)), sequence (P80244 whole entry, looked up): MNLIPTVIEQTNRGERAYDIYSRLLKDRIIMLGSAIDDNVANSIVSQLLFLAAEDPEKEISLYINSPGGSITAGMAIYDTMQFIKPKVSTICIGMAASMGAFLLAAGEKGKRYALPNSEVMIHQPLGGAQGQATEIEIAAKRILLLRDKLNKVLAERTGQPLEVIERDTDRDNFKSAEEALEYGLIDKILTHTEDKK

The experiment deals with ATP-dependent Clp protease proteolytic subunit (Bacillus subtilis (strain 168)) (UniProt P80244). Kind of experiment: qHTS Assay for Activators of ClpP. Also: the source files actives as falling curves though it sought activators and does not explain the sign; nearly all actives have a fitted effect of over 65% in size. To be noted: purified B. subtilis ClpP, FRET peptide cleavage, 20 min; series mostly up to 57.5 µM. The source says:
The Clp protease proteolytic subunit (ClpP) is the core unit of the Clp complex belonging to the peptidase family S14 that hydrolyzes protein into small peptides in the presence of ATP and magnesium. It is ubiquitously expressed and is the major protease in bacteria. […] Unlike common antibiotics that simply interfere with the essential enzyme activity, ADEP binding activates the ClpP core in the absence of the regulatory Clp-ATPases leading to uncontrolled proteolysis and eventually cell death. Activators binding to the docking site on ClpP can also block formation of the ClpXP and ClpA/C-P holoenzyme complexes interfering with the normal biological functions of ClpP and thus have the potential to become new anti-microbials.
To identify activators of ClpP, a FRET based quenching reversal assay was developed using a purified B. subtilis ClpP and a decapeptide substrate (FRET-FV). The FRET-FV is tagged with a fluorescent molecule amino benzoic acid (donor) at the N-terminus and a nitrotyrosine quencher (acceptor) at the C-terminus. FRET-FV cleaves upon activation of ClpP with ADEP treatement and reverses the quenching effect of the nitrotyrosine causing an increase in fluorescence emission signal at 430nm. This assay was used to screen the Molecular Libraries Small Molecule Repository (MLSMR).
NIH Molecular Libraries Probe Production Centers Network [MLPCN]
NIH Chemical Genomics Center [NCGC]
Assay Submitter (PI): Michael Maurizi, National Cancer Institute
Two and a half microL/well of purified enzyme solution (final concentrations 10 microg/mL B. subtilis ClpP in 100 mM Tris/HCl pH8, 100 mM KCl, 0.05% low protease BSA, 2.5% glycerol, 0.01% Tween-20 buffer) was dispensed into 1536-well assay plates (Greiner, black solid, medium-binding plates) with Aurora Discovery BioRAPTR Flying Reagent Dispenser (FRD, Beckton-Dickenson). Compound solution (23 nL) was transferred to the assay plate using Kalypsys pin tool equipped with a 1536-pin tool. […] FRET signals at time 0 and after 20 min room temperature incubation were obtained using the PerkinElmer Envision plate reader with 320nm excitation and 430nm emission filters. Delta FRET value (Time 20 - Time 0) was calculated and normalized to the delta FRET value of positive control ADEP (5.8 microM final concentration) and negative control DMSO and no enzyme wells.
Background: In qHTS, concentration-response curves come from the screen itself.
As for `CCOC(=O)c1c(N)n(CCN2CCOCC2)c2nc3ccccc3nc12`, the Potency was 25.1 µM (active). Turning to `COC(=O)COc1cc(C)cc2oc(=O)c3c(c12)CCCC3`, the Potency entry was “inactive”. Then `COc1cccc(C(c2nnnn2-c2ccc3c(c2)OCCO3)N2CCC3(CC2)C(=O)NCN3c2ccccc2)c1OC` (centres undefined), with “inactive”; and `CCOc1ccc(-c2cc(C)n3nc(C(=O)Nc4ccc(C)c(C)c4)cc3n2)cc1`, with 3.55 µM (active); and `c1ccc(N2Cc3ccccc3-n3nncc3C2)nc1`, with “inactive”.

Take `Fc1ccc(C2N3CCCN23)cc1` (centres undefined): the Potency is 28.2 µM (active). Then `ClCCN(CCCl)c1ccc(C=Nc2ccc(/C=C/c3ccnc4ccccc34)cc2)cc1`, with “inactive”; and `Cc1nc2nc(C)c(CCC(=O)N3CCC4(CC3)OCCO4)c(C)n2n1`, with “inactive”. Then `CC(=CCOc1ccc2ccc(=O)oc2c1)C1=CC(=O)C(C)(C)O1`, with “inactive”; and `Cc1ccc(Cn2c(C)c3cnn(CC(=O)N4CCC5(CC4)OCCO5)c(=O)c3c2C)cc1`, with “inactive”.

In the case of `CCC(C)(O)C(=O)OC1C(=O)OC2CC3C(C)=CC(=O)C(O)C3(C)C3C4(O)OCC23C1C(C)C4O` (centres undefined), the Potency result is “inactive”. On to `CN1CCN(C(=S)SCC(=O)Nc2ccc(Cl)cc2C(=O)c2ccccc2)CC1`, for which the Potency entry is “inactive”. Then `COc1cc(C(=O)N2Cc3ccc(Br)cc3-n3nncc3C2)cc(OC)c1OC`, with “inactive”. For `COc1ccc(NC(=O)N2CCC3(CC2)OCCO3)c(OC)c1` the value was “inactive”. Then `C[C@H]1CN([C@@H](C)CO)C(=O)CCCn2nncc2CO[C@H]1CN(C)C(=O)Oc1ccccc1`, with “inactive”; and `O=C(NCC1=C(c2ccc3ccccc3c2)C[C@@H]2CC[C@H]1N2Cc1ccco1)c1cccs1`, with “inactive”.

`CCn1cc(CN2CCCC(C(=O)c3cccc(C(F)(F)F)c3)C2)cn1` (centres undefined): the Potency entry is “inactive”. Then `COc1cc([C@@H]2c3cc4c(cc3[C@H](OC(C)=O)[C@H]3COC(=O)[C@H]23)OCO4)cc(OC)c1OC`, with “inactive”; and `COC(=O)C1=C(c2ccccc2)C[C@@H]2CC[C@H]1N2C(=O)NCc1ccco1`, with “inactive”. For `Cc1ccc(-c2cc(C(=O)N3CCC4(CC3)OCCO4)no2)cc1` the value was “inactive”; for `COC(=O)C[C@H]1CC[C@H]2NC[C@@H](O)COC[C@@H]2O1`, “inactive”; for `CCOC(=O)c1c(-c2ccccc2)oc2ccc(OC(=O)N(C)C)cc12`, 3.16 µM (active). Then `Cc1ncoc1C(=O)NCC1=C(c2cccc3ccccc23)C[C@@H]2CC[C@H]1N2Cc1ccco1`, with “inactive”.

For `CN(C)C(=O)Oc1ccc2c(c1)O/C(=C\c1ccccc1)C2=O`, the Potency result was “inactive”. For `CC(=O)OC1C2(CC3N4C(=O)C5(CO)SSC4(CC31O)C(=O)N5C)OC(C)C(C)(C)C2=O` (centres undefined) the value was “inactive”.

As for `C[C@H]1CN([C@@H](C)CO)C(=O)CCCn2nncc2CO[C@H]1CN(C)C(=O)Oc1cccc2ccccc12`, the Potency entry is “inactive”. For `CCOc1ccc(CNC(=O)c2cccc(Nc3nc4ccccc4n4nnnc34)c2)cc1OC`, the Potency result is “inactive”. For `COC(=O)C1=C(c2ccc(OCc3ccccc3)cc2)C[C@@H]2CC[C@H]1N2C(=O)NCc1cccc(F)c1` the value was “inactive”; for `CCN(CC)CCOC(=O)c1cc2cc(COC)ccc2o1`, 28.2 µM (active); for `COc1ccc(NC(=O)N2Cc3ccccc3-n3nncc3C2)cc1`, “inactive”. For `Cc1cc(OCc2cc(C(=O)O)oc2C)c2c3c(c(=O)oc2c1)CCCC3`, the Potency is 28.2 µM (active).

`CC/C(=N\NC(=O)c1ccccc1O)c1c(O)n(Cc2ccccc2)c(=O)[nH]c1=O`: the Potency entry was “inactive”.

With `O=C(c1ccccc1[N+](=O)[O-])N1CCC2(CC1)OCCO2`, the Potency result was “inactive”. For `COc1cc(Cn2c(N)c(C(=O)NCc3ccco3)c3nc4ccccc4nc32)cc(OC)c1OC` the value was 28.2 µM (active). Take `CCN1CCN(C(=O)Cc2coc3cc(C)cc(C)c23)CC1`: the Potency entry was “inactive”. As to `CCOC(=O)c1c(N)n(Cc2ccccc2)c2nc3ccccc3nc12`, the Potency is 28.2 µM (active).

With `COc1ccc(S(=O)(=O)NCc2ccc(C(=O)N3CCC4(CC3)OCCO4)cc2)cc1`, the Potency result was “inactive”. For `c1cc2c(cc1C1OCC3C(c4ccc5c(c4)OCO5)OCC13)OCO2` (centres undefined) the value was “inactive”; for `COc1ccc(-c2nc(CS(=O)CC(=O)N3CCC4(CC3)OCCO4)c(C)o2)cc1` (centres undefined), 31.6 µM (active); for `CN(C)C(=O)Oc1ccc(OCc2cccc[n+]2C)cc1`, “inactive”.

`O=c1[nH]c2ccccc2n1C1CCN(C(c2ccccc2)c2nnnn2Cc2ccccc2)CC1` (centres undefined): the Potency result is “inactive”. For `CCOC(=O)[C@]12Cc3cc(OC)ccc3[C@H]1N(C(C)C)C(=O)c1ccccc12` the value was “inactive”; for `COc1ccc(C2C=C(C)Oc3c2c(=O)oc2ccccc32)cc1OC` (centres undefined), “inactive”; for `O=c1c2ccccc2[nH]c(=S)n1-c1cccc(Cl)c1`, “inactive”. For `CCOC(=O)[C@]12Cc3ccccc3[C@H]1N(C1CCCCC1)C(=O)c1cc(OC)ccc12` the value was “inactive”. For `O=C(CCCn1c(=O)[nH]c2cc(Cl)ccc2c1=O)N1CCC2(CC1)OCCO2` the value was 28.2 µM (active); for `O=C(c1cc(S(=O)(=O)N2CCOCC2)ccc1F)N1CCC2(CC1)OCCO2`, “inactive”; for `S=C(NCCc1ccccc1)N1Cc2cc(N3CCOCC3)ccc2-n2nncc2C1`, “inactive”.

For `COC1C(O)C(C)OC(OC2CCC3(C=O)C(CCC4C3CCC3(C)C(C5=CC(=O)OC5)CCC43O)C2)C1O` (centres undefined), the Potency result is “inactive”. For `CCOC(=O)c1cccc(C2=C(CNC(=O)c3ccncc3)[C@H]3CC[C@@H](C2)N3Cc2ccccc2)c1` the value was “inactive”; for `CC1C(=O)OC2CCN3CC=C(COC(=O)C(C)(O)C1(C)O)C23` (centres undefined), “inactive”. For `CSCCC(c1nnnn1C(C)(C)C)N1CCC(n2c(=O)[nH]c3ccccc32)CC1` (centres undefined) the value was “inactive”; for `O=C(c1cc(-c2ccncc2)nc2ccccc12)N1CCC2(CC1)OCCO2`, 28.2 µM (active). As for `O=c1[nH]c2ccccc2n1C1CCN(C(c2ccnc3ccccc23)c2nnnn2Cc2ccccc2)CC1` (centres undefined), the Potency entry was “inactive”. For `O=C(c1cc2nc(-c3ccccc3)cc(-c3ccccc3)n2n1)N1CCC2(CC1)OCCO2`, the Potency was 35.5 µM (active). For `CC(=O)NCC1=C(c2ccc3ccccc3c2)C[C@@H]2CC[C@H]1N2Cc1ccco1` the value was “inactive”; for `O=C(Nc1ccc(Cl)cc1C(=O)c1ccccc1)c1cc(Cl)cc(Cl)c1`, “inactive”. As for `CC(C(=O)Nc1ccc(Cl)cc1Cl)N1CC=C(c2ccccc2)CC1` (centres undefined), the Potency is 28.2 µM (active). Then `COC(=O)C1=C(c2ccc(OCc3ccccc3)cc2)C[C@@H]2CC[C@H]1N2C(=O)NCc1ccc(Cl)cc1`, with “inactive”; and `Cc1cccc(-n2c(C)nc3cc(C(=O)N4CCC5(CC4)OCCO5)ccc32)c1`, with “inactive”. Turning to `O=C(O)/C=C/c1ccc2c(c1)OCO2`, the Potency entry is “inactive”. Then `O=C(NC1CCCCC1)N1Cc2cc(N3CCCCC3)ccc2-n2nncc2C1`, with “inactive”; and `O=P(OC1=CCCCC1)(c1ccccc1)c1ccccc1`, with “inactive”; and `COc1ccc(-n2nnnc2C(c2cccc3ccccc23)N2CCC(n3c(=O)[nH]c4ccccc43)CC2)cc1` (centres undefined), with “inactive”.
